Test results taken from PubChem BioAssay AID651899 (Broad Institute, 2012).
Entries with a potency or affinity are not part of this list. Values without a mark were called inactive. No rule for the calls is given here.

Assay: cytotoxicity in HEK293 cells, dose response, cytotoxicity control, cell-based, plate reader, cherry-pick (AID 651899);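 also: cells exposed to compound for 48 hours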
Settings: series mostly up to 26 µM; activity change, negative = cytotoxicity: at the top concentration

SMILES	activity change, negative = cytotoxicity [%]
COCCNC(=O)C[C@@H]1CC[C@@H]2[C@H](COc3ccc(NC(=O)Nc4cccc(F)c4)cc3C(=O)N2C)O1	7.53
COc1ccc(NC(=O)c2ccc(S(=O)(=O)N(C)C)cc2)cc1OC	5.37
COC(=O)c1c(C(=O)OC)c(-c2ccccc2)n2c1CS(=O)C2 (configuration not stated)	6.13
CCc1nn(CC(=O)N2CCN(Cc3ccc4c(c3)OCO4)CC2)c(=O)c2cc3occc3n12	7.76
COc1ccc(Cn2ccc(=O)c(Cc3c(Cl)cccc3Cl)c2C)cc1	9.69
O=C(c1ccccc1F)N1CC[C@@H]2[C@H](CO)Nc3ccc(Br)cc3[C@@H]21	-16
O=C(Nc1ccc(F)c(Cl)c1)C1CCCN(c2cnccn2)C1 (configuration not stated)	17.6
CCC(Sc1nc2ccsc2c(=O)n1Cc1ccc(C(=O)O)cc1)C(=O)Nc1cccc(OC)c1 (configuration not stated)	60
O=C(Nc1ccc2snnc2c1)N1CCN(c2ccccc2)CC1	18.5
O=C(Nc1ncc2c(n1)CC(c1cccc(Cl)c1)CC2=O)c1ccco1 (configuration not stated)	5.23
O=C(Nc1ccc(F)c(F)c1)C1CCN(S(=O)(=O)c2cccs2)CC1	-28.7
O=C(Nc1cccnc1)c1cc2nc(C3CC3)cc(C(F)(F)F)n2n1	10.3
CC1Cc2nc(SCC(=O)N3CCOCC3)n(-c3ccccc3)c(=O)c2S1 (configuration not stated)	-5.73
O=C(Nc1ccc(F)c(F)c1)c1ccc(-n2cncn2)c([N+](=O)[O-])c1	8.6
O=C(Nc1ccccc1)N1CCN(Cc2ccc3c(c2)OCO3)CC1	9.86
CC1(C)CC(=O)C=C(c2ccc3ncccc3c2)C1	-15.8
CCN(CC)c1ccc2cc(C(=O)c3cccs3)c(=O)oc2c1	6.31
